# Measured values published in PubChem BioAssay AID2314 (National Center for Advancing Translational Sciences (NCATS), 2010).
# Hit rate of the full screen: of about 300,000 compounds, about 37,000 (12%) were called active. No stated cut-off is given here; in the data, active means max response mostly above about 13% (no sharp cut-off); inactive means mostly below about 14%. The full list was thinned out, with actives kept by preference.
# Assay: Cycloheximide Counterscreen for Small Molecule Inhibitors of Shiga Toxin; further: read at 38.3 µM for the half of the compounds with a filed dose; 0% is about no effect
# Details: cell reporter, cycloheximide protein synthesis inhibition counterscreen; active compounds read high
row,SMILES,max response
1,CCOC(=O)c1ccccc1NC(=O)COC(=O)CCC(=O)N1CCOCC1,-1.15% (inactive)
2,Cc1cccc(Nc2nc3c(S(=O)(=O)c4ccccc4)nnn3c3ccccc23)c1C,-2.93% (inactive)
3,CN(C(=O)COC(=O)CNC(=O)C12CC3CC(CC(C3)C1)C2)c1ccccc1,1.16% (inactive)
4,FC(F)(F)c1ccnc(Oc2ccc(C3=NCCS3)cc2)c1,42.3% (active)
5,CNC(=O)C1CCN(S(=O)(=O)c2c(C)noc2/C=C/c2cccc(C)c2)CC1,-3.52% (inactive)
6,COc1ccc(NC(=O)CC(NC(C)c2ccccc2)C(=O)O)cc1 (centres undefined),-3.91% (inactive)
7,COC(C(=O)Nc1ccc(S(=O)(=O)Nc2ccc(C)c(C)c2)cc1)c1ccccc1 (centres undefined),-1.18% (inactive)
8,COc1ccccc1CC(=O)NCCc1c[nH]c2ccccc12,5.67% (inactive)
9,CCN(CC)C(=O)C(=O)Nc1cccc(Br)c1,36.1% (active)
10,Cc1ccc(NC(=O)CN(C)CC(=O)Nc2cccc(F)c2)cc1[N+](=O)[O-],-3.93% (inactive)
11,CN(C)/C=C(/C(=O)c1ccc(Cl)c(Cl)c1)c1nnnn1-c1ccccc1,0.0457% (inactive)
12,CN(c1ccccc1)S(=O)(=O)c1ccc(C(=O)NCCc2ccccc2)cc1,11.2% (inactive)
13,O=S(=O)(Cc1nnnn1-c1ccccc1)c1ccccc1,-0.262% (inactive)
14,O=[N+]([O-])c1ccc(N=Cc2c(O)ccc3ccccc23)cc1,-1.91% (inactive)
15,O=C1CSC(c2ccccc2)N1c1nc(-c2ccc(Cl)cc2Cl)cs1 (centres undefined),-1.24% (inactive)
16,Cc1cnc(CN(C)C(=O)C2CCC(=O)N(CCc3cccc(F)c3)C2)[nH]1 (centres undefined),-1.18% (inactive)
17,COC(=O)c1ccc(CSc2nc3cc(Cl)ccc3o2)cc1,-2.59% (inactive)
18,COC(=O)c1ccc(NCC(=O)c2ccccc2)cc1,29.7% (active)
19,COc1ccc(-c2nc3c(s2)CCc2onc(-c4ccc(OC)cc4)c2-3)cc1,-2.4% (inactive)
20,O=C(CSc1ncccn1)NC(=O)NCc1ccccc1,-1.54% (inactive)

row,SMILES,max response
1,COc1ccccc1-c1nnc(SCC(=O)Nc2ccccc2)o1,11.4% (active)
2,O=C(/C=C/c1ccccc1)N/C(=C/c1ccccc1)C(=O)Nc1ccccc1O,8.16% (inactive)
3,COc1ccc(-n2nnnc2SCC(=O)c2ccc(OC)c(OC)c2)cc1,-0.506% (inactive)
4,Cc1ccc(S(=O)(=O)NCCCn2ccnc2)cc1C(=O)NC(C)C,-2.94% (inactive)
5,COCCn1c(SCC(=O)Nc2nc(C)cs2)nnc1C(C)C,-4.2% (inactive)
6,Cc1ccc(C(=O)NC2CC(C)(C)NC(C)(C)C2)c(C)c1,-4.92% (inactive)
7,CCC1=C(OC(=O)N(CC)CC)N2C(=O)OC(=NCCc3c[nH]c4ccccc34)[C@]2(C)[C@H]2C1=CC[C@H]1C(=O)N(CC)C(=O)[C@H]12,-4.31% (inactive)
8,CNC(=O)CSc1nnc(CCc2ccccc2)n1-c1ccccc1,1.1% (inactive)
9,CCOC(=O)c1[nH]c2c(c1C)C(=O)CC(c1ccc(N(C)C)cc1)C2 (centres undefined),25.5% (active)
10,CCOc1ccccc1N1CCN(C(=S)Nc2ccc(S(N)(=O)=O)cc2)CC1,-1.52% (inactive)
11,CCOc1ccc(CN2CCN(CCCc3ccccc3)C(CCO)C2)cc1 (centres undefined),-3% (inactive)
12,O=C(Oc1ccc(C(=S)N2CCOCC2)cc1)c1ccc(F)cc1,-3.82% (inactive)
13,CC(=O)Oc1c(C(=O)c2nnc(C)o2)c(=O)n(Cc2ccccc2)c2ccccc12,-0.619% (inactive)
14,c1cnc(N2CCN(c3ccc4ccccc4n3)CC2)nc1,53% (active)
15,CC(NC(=S)Nc1ccccc1)C1COc2ccccc2O1 (centres undefined),-3.29% (inactive)
16,c1ccc(CN2CCC(N=C3NN=C(c4ccc5c(c4)OCCO5)CS3)CC2)cc1,32.2% (active)
17,O=C(CS(=O)(=O)Cc1ccccc1)NCC1CCCO1 (centres undefined),-0.705% (inactive)
18,Cc1noc(C)c1-c1ccc2ncnc(NC(C)c3ccco3)c2c1 (centres undefined),14.8% (inactive)
19,CCOC(=O)c1sc(NC(=O)CSc2nc(O)c(Cc3ccccc3)c(=O)[nH]2)nc1C,39.7% (active)
20,Cc1ccc(NC(=O)c2ccn(C(=O)Nc3ccccc3)n2)c(C)c1,43.3% (active)

row,SMILES,max response
1,Cc1cc(OCCOc2cccc3cccnc23)c(C)cc1Cl,2.3% (inactive)
2,CCS(=O)(=O)N1CCC(N2CCN(c3ccccc3)CC2)CC1,-2.51% (inactive)
3,COc1ccc(-c2noc(-c3cccc(OC)c3OC)n2)cc1OC,36% (active)
4,CN1CN(C)c2ccc([N+](=O)[O-])c3cccc1c23,-0.807% (inactive)
5,CCN(Cc1ccncc1)C(=O)CCc1ccccc1,-2.09% (inactive)
6,O=C(c1ccc(CS(=O)(=O)c2ccccc2)o1)N1CCN(c2ccccc2)CC1,-5.15% (inactive)
7,Cc1ccc(C)c(NS(=O)(=O)c2c(C)[nH]c(C)c2C(=O)N2CCCCC2)c1,-4.94% (inactive)
8,Cc1ccc(CN2CCNC(=O)C2CC(=O)NCc2csc(C(C)C)n2)cc1 (centres undefined),-3.12% (inactive)
9,CCOc1cccc(C(=O)Nc2cnn(Cc3ccccc3)c2)c1,8.38% (inactive)
10,COc1ccc(OCc2cn3c(C)cc(C)nc3n2)cc1,17.1% (inactive)
11,COc1cc(NC(=S)NNC(=O)CC(C)C)c(OC)cc1Cl,-6.7% (inactive)
12,CC(NC(=O)Nc1ccc2c(c1)OCO2)c1ccncc1 (centres undefined),11.1% (inactive)
13,Clc1ccc(C[n+]2cc(-c3ccc(Cl)cc3)n3c2CCC3)cc1,1.82% (inactive)
14,COc1cccc(C2CC(c3cccs3)=NN2C(=O)CSC2=NCCS2)c1OC (centres undefined),-1.93% (inactive)
15,COc1ccc(CCNC(=O)CN2C(=O)CCSc3ccccc32)c(OC)c1,-1.78% (inactive)
16,CC(=O)c1cccc(NC(=O)[C@@H](NC(N)=O)C(C)C)c1,-2.8% (inactive)
17,COC(=O)c1cc(OCC(=O)NC2CCCc3ccccc32)cc(C(=O)OC)c1 (centres undefined),1.41% (inactive)
18,CCN1CCC(=NNC(=O)c2ccc(C)c([N+](=O)[O-])c2)CC1,-3.08% (inactive)
19,COc1cccc(Nc2nnc(SCC(=O)N3CC(=O)Nc4ccccc43)s2)c1,-2.67% (inactive)
